A short description of experiment [1]: qHTS assay to identify small molecule antagonists of the glucocorticoid receptor (GR) signaling pathway - cell viability counter screen (AID 720693). Note: nearly all actives have a fitted effect of over 55% in size. The note with it: GR-bla HeLa viability, CellTiter-Glo luminescence, 18 h, with 5 nM dexamethasone present; series mostly up to 58.5 µM.
The nature of experiment [2]: qHTS assay for identifying genotoxic compounds that show differential cytotoxicity against isogenic chicken DT40 cell lines with known DNA damage response pathways - wild type cell line (AID 743012). Note: nearly all actives have a fitted effect of over 60% in size. Note: potency is the fitted concentration of half-maximal effect. The note with it: DT40 wild type chicken cells viability, CellTiter-Glo, 40 h; series mostly up to 68.4 µM. A digest of the protocol:
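First, wild type DT40 cells were plated at 300 per well and equilibrated about 0.5 h at 37 C/5% CO2. Next, compounds in DMSO were added and exposure lasted 40 h. Finally, CellTiter-Glo was added for 30 min at room temperature and luminescence recorded.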
A general note: In qHTS, concentration-response curves come from the screen itself.

Experiment [3] is described as follows: qHTS assay for identifying genotoxic compounds that show differential cytotoxicity against isogenic chicken DT40 cell lines with known DNA damage response pathways - Rev3 mutant cell line (AID 743014). Note: nearly all actives have a fitted effect of over 55% in size. Note: potency is the fitted concentration of half-maximal effect. The conditions noted are these: chicken DT40 Rev3-/- viability, CellTiter-Glo, 40 h; series mostly up to 68.4 µM.
Experiment [4] in a line: qHTS assay for identifying genotoxic compounds that show differential cytotoxicity against isogenic chicken DT40 cell lines with known DNA damage response pathways - Rad54/Ku70 mutant cell line (AID 743015). Note: nearly all actives have a fitted effect of over 60% in size. Note: potency is the fitted concentration of half-maximal effect. The note with it: DT40 Rad54/Ku70 mutant viability, CellTiter-Glo, 40 h; series mostly up to 66.8 µM.
Experiment [5] can be described thus: qHTS assay to identify small molecule antagonists of the androgen receptor (AR) signaling pathway - cell viability counter screen (AID 743033; note: nearly all actives have a fitted effect of over 45% in size). The conditions noted are these: AR-bla HEK293 viability, CellTiter-Glo luminescence, 16 h; series mostly up to 58.5 µM.
Experiment [6] can be described thus: qHTS assay to identify small molecule antagonists of the androgen receptor (AR) signaling pathway using the MDA cell line - cell viability counter screen (AID 743041; note: nearly all actives have a fitted effect of over 45% in size). The conditions noted are these: MDA-kb2 viability, CellTiter-Fluor, 16 h, cells co-treated with R1881 androgen agonist; series mostly up to 70.3 µM. In short, it runs like this:
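Viability counter screen run alongside the AR antagonist reporter: cells seeded 5 h before compound, R1881 added, 16 h incubation at 37C without CO2, fluorescent CellTiter-Fluor signal quantified.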

The nature of experiment [7]: qHTS assay to identify small molecule antagonists of the thyroid receptor (TR) signaling pathway - cell viability counter screen (AID 743064). Note: nearly all actives have a fitted effect of over 50% in size. Note: potency is the fitted concentration of half-maximal effect. The conditions noted are these: GH3.TRE-Luc viability, CellTiter-Fluor, 24 h; series mostly up to 70.3 µM. A digest of the protocol: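 Viability of T3-stimulated (1 nM final) GH3.TRE-Luc cells is measured by CellTiter-Fluor fluorescence after 23.5 h compound exposure at 37 °C plus 30 min reagent incubation.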

The nature of experiment [8]: qHTS assay to identify small molecule antagonists of the thyroid receptor (TR) signaling pathway (AID 743065). Note: nearly all actives have a fitted effect of over 55% in size. Note: potency is the fitted concentration of half-maximal effect. The conditions noted are these: GH3.TRE-Luc, T3-stimulated luciferase inhibition, 23.5 h; series mostly up to 70.3 µM. A digest of the protocol: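 GH3.TRE-Luc rat pituitary cells carrying two TR response elements driving luciferase were plated for 4 h, given compound plus 1 nM T3 (final), and incubated 23.5 h at 37 C. ONE-Glo luminescence measured reporter inhibition; CellTiter-Fluor fluorescence tracked cytotoxicity.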

For experiment [9], the system named is thyroid hormone receptor (rat, GH3 cells). The experiment is described as follows: qHTS assay to identify small molecule agonists of the thyroid receptor (TR) signaling pathway (AID 743066; calls by dose curve). The note with it: GH3.TRE-Luc cells, TR agonist luciferase, 24 h; series mostly up to 83.9 µM.
Experiment [10] has as its target Estrogen receptor (Homo sapiens) (UniProt P03372). The experiment is described as follows: qHTS assay to identify small molecule antagonists of the estrogen receptor alpha (ER-alpha) signaling pathway (AID 743069; active = well fitted curve in the direction sought with a large enough effect in the signal ratio in the repeat runs, not every such curve was filed as active; the % refers to the signal ratio). The conditions noted are these: HEK293 ER-alpha-UAS-bla, beta-lactamase ratio, antagonist mode; series mostly up to 69.4 µM. In short, it runs like this:
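Estradiol-stimulated ER-alpha-UAS-bla HEK293 cells, 18 hr compound exposure at 37C. LiveBLAzer B/G substrate, 2 hr RT, fluorescence read.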

Experiment [11] can be described thus: qHTS assay to identify small molecule antagonists of the estrogen receptor alpha (ER-alpha) signaling pathway - cell viability counter screen (AID 743074; calls by dose curve;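 note: HEK293 cells carrying ER-alpha-UAS-bla reporter stimulated with 17beta-estradiol; nearly all actives have a fitted effect of over 45% in size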). The note with it: ERalpha-bla HEK293 viability, CellTiter-Glo luminescence, 18 h; series mostly up to 69.4 µM.
Experiment [12] addresses Estrogen receptor (Homo sapiens) (UniProt P03372). The experiment is described as follows: qHTS assay to identify small molecule agonists of the estrogen receptor alpha (ER-alpha) signaling pathway (AID 743075; calls by dose curve;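 note: HEK293 GripTite cells with ER-alpha and UAS-driven beta-lactamase reporter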). The conditions noted are these: HEK293 ER-alpha-UAS-bla, beta-lactamase FRET ratio, 18 h; series mostly up to 70.1 µM.
A short description of experiment [13]: qHTS assay to identify small molecule antagonists of the estrogen receptor alpha (ER-alpha) signaling pathway using the BG1 cell line - cell viability counter screen (AID 743081).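 Note: compound given together with 17beta-estradiol as the ER stimulus; nearly all actives have a fitted effect of over 45% in size.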 The conditions noted are these: BG1Luc4E2 viability, CellTiter-Fluor, 22 h; series mostly up to 70.3 µM.
The target in experiment [14] is Aromatase (Homo sapiens) (UniProt P11511). Description: qHTS assay to identify aromatase inhibitors (AID 743083). Note: nearly all actives have a fitted effect of over 55% in size. The conditions noted are these: MCF-7 aro ERE, testosterone-driven ERE luciferase, 24 h; series mostly up to 70.3 µM.
Aromatase (Homo sapiens), sequence (P11511 whole entry, looked up): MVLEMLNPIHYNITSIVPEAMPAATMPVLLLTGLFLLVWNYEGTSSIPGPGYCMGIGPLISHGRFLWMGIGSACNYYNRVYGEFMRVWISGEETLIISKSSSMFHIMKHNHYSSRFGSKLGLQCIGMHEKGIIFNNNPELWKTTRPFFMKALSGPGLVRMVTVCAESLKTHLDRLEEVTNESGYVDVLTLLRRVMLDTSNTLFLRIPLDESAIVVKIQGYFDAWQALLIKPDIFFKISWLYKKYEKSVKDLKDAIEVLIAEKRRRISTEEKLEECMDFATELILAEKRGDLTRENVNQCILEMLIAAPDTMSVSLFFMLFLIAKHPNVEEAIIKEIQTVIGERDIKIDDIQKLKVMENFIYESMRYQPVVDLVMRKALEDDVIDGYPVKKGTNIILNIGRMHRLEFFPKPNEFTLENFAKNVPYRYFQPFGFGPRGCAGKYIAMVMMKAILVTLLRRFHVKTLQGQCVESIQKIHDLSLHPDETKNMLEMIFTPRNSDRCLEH
Experiment [15] can be described thus: qHTS assay to identify aromatase inhibitors - cell viability counter screen (AID 743084). The conditions noted are these: MCF-7 aro ERE viability, CellTiter-Fluor, 24 h; series mostly up to 70.3 µM.
The target in experiment [16] is Estrogen receptor (Homo sapiens) (UniProt P03372). The experiment is described as follows: qHTS assay to identify small molecule agonists of the estrogen receptor alpha (ER-alpha) signaling pathway using the BG1 cell line (AID 743079). Note: nearly all actives have a fitted effect of over 20% in size. The note with it: BG1Luc4E2 cells, ERE-luciferase agonist, 22 h; series mostly up to 70.3 µM.
Estrogen receptor (Homo sapiens), sequence (P03372 whole entry, looked up): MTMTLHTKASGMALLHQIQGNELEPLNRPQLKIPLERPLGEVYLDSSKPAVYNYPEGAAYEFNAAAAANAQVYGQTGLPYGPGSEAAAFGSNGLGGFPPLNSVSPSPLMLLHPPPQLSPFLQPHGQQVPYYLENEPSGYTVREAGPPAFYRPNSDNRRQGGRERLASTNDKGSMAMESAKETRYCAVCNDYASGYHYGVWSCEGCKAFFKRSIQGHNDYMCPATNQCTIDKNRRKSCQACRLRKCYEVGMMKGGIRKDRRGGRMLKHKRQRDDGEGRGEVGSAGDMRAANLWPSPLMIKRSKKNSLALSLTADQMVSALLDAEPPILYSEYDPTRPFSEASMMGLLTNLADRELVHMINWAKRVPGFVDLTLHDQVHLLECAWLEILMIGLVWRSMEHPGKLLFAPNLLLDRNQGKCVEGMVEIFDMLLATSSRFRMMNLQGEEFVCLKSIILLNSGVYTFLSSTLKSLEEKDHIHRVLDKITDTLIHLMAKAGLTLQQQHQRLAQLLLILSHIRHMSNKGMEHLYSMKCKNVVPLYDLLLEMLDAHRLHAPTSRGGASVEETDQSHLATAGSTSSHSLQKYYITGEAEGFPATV
Experiment [17] can be described thus: qHTS assay to identify small molecule antagonists of the estrogen receptor alpha (ER-alpha) signaling pathway using the BG1 cell line (AID 743080; calls by dose curve;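 note: BG1 cells stimulated with 17beta-estradiol alongside compound; nearly all actives have a fitted effect of over 25% in size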). The note with it: BG1Luc4E2 ERE-luciferase antagonist mode, luminescence; series mostly up to 70.3 µM. In short, it runs like this:
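After 5 days in phenol-red-free 10% charcoal-stripped FBS medium, BG1-Luc-4E2 cells were seeded, left 24 h at 37 C, co-treated with compounds and 17beta-estradiol for 21.5 h, then assayed for viability and luciferase.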

Inconclusive results are not listed. The source made the active and inactive calls. Unless noted, calls come from the whole dose curve; as a rule, active = well fitted curve in the direction sought with a large enough effect in the repeat runs; inconclusive = weak or mixed curves; inactive = no such curve, though single readings can be large; an effect the other way counts as inactive or inconclusive.

Consider `C[N+]1(C)CCCC(OC(=O)C(O)(c2ccccc2)c2ccccc2)C1` (stereo unspecified), for which the call in experiment [1], in [5], in [9], in [13] and in experiment [14] was inactive. The Potency entry in experiment [2], in [3], in experiment [4], in experiment [6], in [7] and in [8] was “inactive” in each case. Moreover, the Potency result in experiment [10], in experiment [11], in experiment [12] and in [15] was “inactive” in each case.

For `O=C1NC(=O)C2CC=CCC12` (stereo unspecified), the outcome in experiment [1], in experiment [5], in experiment [9] and in experiment [13] was inactive. Besides, the Potency result in experiment [2], in [3], in [4], in [6], in [7] and in experiment [8] was “inactive” each time. For the same compound, in [11], the Potency entry is “inactive”.

For the compound `CC1=CCC(O)(C(C)C)CC1` (stereo unspecified), the outcome in [1], in experiment [5], in experiment [9], in experiment [13] and in experiment [14] was inactive. Moreover, the Potency entry in [2], in [3], in experiment [4], in [6], in experiment [7] and in experiment [8] was “inactive” in each case. The Potency entry in experiment [10], in [11], in [12] and in experiment [15] was “inactive” throughout.

Regarding `CCN(C=O)CC`, the compound was classed as inactive in experiment [1], in experiment [5], in experiment [9] and in experiment [13]. Also, the Potency result in experiment [2], in [3], in experiment [4], in experiment [6], in experiment [7] and in experiment [8] was “inactive” throughout. Besides, the Potency result in [11] is “inactive”.

Consider `OCCc1ccccn1`, for which the call in [1], in experiment [5], in experiment [9], in [13] and in experiment [14] was inactive. For the same compound, the Potency entry in [2], in experiment [3], in [4], in experiment [6], in experiment [7] and in [8] was “inactive” each time. Also, the Potency entry in experiment [11] and in [15] was “inactive” each time.

As to `C=CCCCCCCCCC(=O)OCC`, the call in experiment [1], in experiment [5], in [9], in experiment [13] and in [14] was inactive. Besides, the Potency entry in experiment [2], in experiment [3], in experiment [4], in [6], in experiment [7] and in experiment [8] was “inactive” in each case. Besides, the Potency entry in experiment [10], in experiment [12], in experiment [16], in experiment [17] and in experiment [15] was “inactive” throughout.

Take `CCOc1ccccc1OCC`: the outcome in experiment [1], in experiment [5], in [9], in [13] and in experiment [14] was inactive. In addition, the Potency entry in experiment [2], in [3], in [4], in experiment [6], in experiment [7] and in experiment [8] was “inactive” in each case. Further, the Potency result in experiment [11] and in experiment [15] was “inactive” throughout.

Regarding `O=Cc1cccc(Br)c1`, the outcome in experiment [1], in [5], in experiment [9], in experiment [13] and in experiment [14] was inactive. Besides, the Potency result in [2], in experiment [3], in experiment [4], in experiment [6], in experiment [7] and in experiment [8] was “inactive” throughout. In addition, the Potency result in experiment [11] and in [15] was “inactive” in each case.

Turning to `CCN1CCOCC1`, the compound was called inactive in experiment [1], in experiment [5], in experiment [9], in experiment [13] and in experiment [14]. Also, the Potency result in [2], in experiment [3], in experiment [4], in experiment [6], in experiment [7] and in experiment [8] was “inactive” each time. Further, the Potency entry in experiment [11] and in experiment [15] was “inactive” in each case.

Consider `NC(=O)N1c2ccccc2CC(=O)c2ccccc21`, for which the result in [1], in [5], in experiment [9] and in [13] was inactive. In addition, the Potency in experiment [2] was 5.96 µM (active); in experiment [3] it was 5.96 µM (active); in [4] it was 5.96 µM (active); in experiment [7] it was 13.3 µM (active); in experiment [8], 11.9 µM (active). Moreover, the Potency result in experiment [6] and in experiment [11] was “inactive” each time.

Values taken from PubChem BioAssay (Tox21).
